Measured values: PubChem BioAssay AID1259416 (Broad Institute, 2018)
“And” between values parts separate entries of the source, which are not always exact repeats. Identical values can stand only once. About 2,600 (3.8%) of roughly 69,000 compounds were called active. The sample holds actives, similar compounds and a random draw of the others, so the mix is not that of the screen. No stated cut-off is given here; in the data, active means activity change below about -70% (passing the limit was not always enough); inconclusive means no clear call, values can overlap the other calls. A structure can be active in one record and inactive in another.

Assay: inhibitors of Toxoplasma growth in IFN-γ-primed hosts – cell-based, primary screen (AID 1259416);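 further: host cells are HeLa cells infected with Toxoplasma gondii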
Conditions: Toxoplasma gondii growth in IFN-gamma-treated host cells; stronger effect = lower value; concentration not given here

SMILES | activity change, negative = inhibition
Cc1noc(C)c1S(=O)(=O)Nc1cccc2c1O[C@H](CN(C)Cc1ccc(C(F)(F)F)cc1)[C@H](C)CN([C@@H](C)CO)C2=O | 25.4% (inactive)
CCN1CCO[C@H]2CN(S(=O)(=O)c3cccs3)CC[C@@H]2C1 | 1.58% (inactive)
CC(=O)c1c(C)nn(CCC(=O)N2CCC(c3ccccc3C(=O)O)C2)c1C (centres undefined) | 2.53% (inactive)
Cc1nc(-c2cccc(F)c2)sc1CCNC(=O)C12CC3CC(CC(C3)C1)C2 | -46.4% (inactive)
COc1cccc(-c2nc(C)c(-c3ccc(SCc4ccccc4)nn3)s2)c1 | -15.2% (inactive)
O=C(Nc1ccc(C(F)(F)F)cn1)Nc1ccc(-c2ccccc2)s1 | -27.9% (inactive)
Cc1ccccc1C(=O)NCCc1csc(-c2ccc(F)cc2)n1 | -18% (inactive)
CC1CCN(c2cncnc2-n2cc(NC(=O)CC3CCCCC3)cn2)CC1 | -88.5% (active)
O=C(CN1CCN(c2ccccn2)CC1)Nc1ccc(Br)cc1 | -9% (inactive)
NC(=O)Cc1csc(NC(=O)c2ccc3nc(C(F)(F)F)[nH]c3c2)n1 | -8.79% (inactive)
CN1C(=O)c2cc(NC(=O)C3CCOCC3)ccc2OC[C@@H]2O[C@H](CC(=O)NCc3ccccc3F)CC[C@H]21 | 11.5% (inactive)
CC(C)n1cnc2c(N3CCOCC3)nc(C3CCN(Cc4cccnc4)CC3)cc21 | 1.27% (inactive)
COCc1ncn2c1CN(C(=O)c1cnc(C)cn1)CCC2 | 16.2% (inactive)
CC(=O)N1C[C@@H]2[C@H](c3ccccc31)[C@H](CO)N2Cc1ccc(Cl)cc1 | 2.64% (inactive)
O=C(c1ccc(F)cc1)N1CCc2c([nH]c3ccccc23)C1c1ccccc1 (centres undefined) | 63% (inactive)
O[C@@H]1CNCC[C@H]1CNCc1cccc(Oc2cccc(C(F)(F)F)c2)c1 | -100% (active)
C[C@H]1CN([C@@H](C)CO)C(=O)c2ccccc2-c2ccccc2CO[C@H]1CN(C)S(=O)(=O)c1cccc(C#N)c1 | 5.72% (inactive)
CN(C)S(=O)(=O)c1ccc2c(c1)cc(C(=O)NCc1cccc(F)c1)n2Cc1ccncc1 | 104% (inactive)
COC(=O)c1cc2n(n1)CCN(S(=O)(=O)c1ccc(C)cc1OC)C2 | -2.93% (inactive)
COc1ccc(-c2nc(C)c(CCNS(=O)(=O)c3ccccc3)s2)cc1OC | 132% (inactive)
OC(Cn1cnc(-c2ccccc2)c1-c1ccccc1)Cn1c2ccccc2c2ccccc21 (centres undefined) | -85.9% (active)
Fc1ccc(Cl)cc1-c1nc(Nc2ccncc2)c2nccnc2n1 | -81% (active)

SMILES | activity change, negative = inhibition
C/C(=N/N1CCN(Cc2cccc3ccccc23)CC1)c1cccnc1 | -96% (active)
CN(CC1Cc2ccccc2O1)S(=O)(=O)NCc1ccccc1 (centres undefined) | 0.376% (inactive)
Cc1cccc(Nc2nc(C(=O)Nc3cccc4c3CCCC4)nc3ccccc23)c1 | -67.4% (inactive)
Cn1nc(C2CCN(c3cnccn3)CC2)n(-c2ccccc2)c1=O | 2.02% (inactive)
O=C(CCn1nnc2ccccc21)N1CCCC(c2ccn[nH]2)C1 (centres undefined) | 2.46% (inactive)
Cc1oc(-c2ccc(NC(=O)c3ccc(C(C)(C)C)cc3)cc2)nc1Cn1cccn1 | -96.9% (active)
Cc1nnsc1CNC(=O)CC1CCc2ccccc21 (centres undefined) | -7.08% (inactive)
Cc1[nH]c(/C=C2\C(=O)Nc3ccc(S(=O)(=O)Cc4c(Cl)cccc4Cl)cc32)c(C)c1C(=O)N1CCC[C@@H]1CN1CCCC1 | -79.5% (active) and -88.9% (active) and -63.2% (inactive)
COCCc1noc(CN2CCCC2c2ccccn2)n1 (centres undefined) | 8.04% (inactive)
O=C(Cn1c(NCCCO)nc2ccccc21)c1ccccc1 | -22.3% (inactive)
CCc1cn[nH]c1C1CCN(C(=O)C2COc3c(cccc3OC)C2)CC1 (centres undefined) | -0.504% (inactive)
CC(C)(C)c1nc(-c2cccc(NS(=O)(=O)c3c(F)cccc3F)c2F)c(-c2ccnc(N)n2)s1 | -83.7% (active)
Cc1noc(C[C@H]2C[C@@H]3CN(C(=O)c4ccco4)C[C@H]3O2)n1 | -25% (inactive)
Cc1nc(OCC(=O)Nc2cccc(Cl)c2)c2ccccc2n1 | -0.194% (inactive)
CCCCc1c(O)cc(-c2ccccc2)n(Cc2ccccc2)c1=O | -76.1% (active)
CCc1cc(CN2CCCC2c2nc3ccc(C)cc3[nH]2)on1 (centres undefined) | 9.45% (inactive)
O=C(NC1CC1)C1CN(Cc2cnc(NCc3ccccc3)nc2)CCN1 (centres undefined) | -0.724% (inactive)
COCC12CCCOC1CCN(S(=O)(=O)C1CC1)C2 (centres undefined) | 5.49% (inactive)
Cn1nc(CC(=O)Nc2cccc(Cl)c2)c2ccccc2c1=O | -79% (active)
Cc1nn(C)cc1-c1ccnc(NCC2CCN(Cc3ccccc3)C2)n1 (centres undefined) | -13.6% (inactive)
CC[C@]1(O)CC2CN(CCc3c([nH]c4ccccc34)[C@@](C(=O)OC)(c3cc4c(cc3OC)N(C=O)[C@H]3[C@@](O)(C(=O)OC)[C@H](OC(C)=O)[C@]5(CC)C=CCN6CC[C@]43[C@@H]65)C2)C1 (some centres undefined) | -82.9% (active) and -87.1% (active)
O=C(c1ccoc1)N1CCCn2c(nc(CN3CCCC3)cc2=O)C1 | -0.164% (inactive)
